Screens (PubChem BioAssay)
Shown are actives, neighbours in structure and some others; about 17% of the full set was active somewhere.
TGFb SMAD3 inh – TGF-b pathway inhibition; HepG2 CAGA-GFP TGF-b/SMAD3 reporter, GFP fluorescence, 18 h; TGF-beta stimulated, 500 pg/mL final; Potency, µM (titrated, usually from 46.1 µM), for the others: at the highest dose activity, negative = inhibition, hits mostly inhibitors; hit rate 1.2% among 410,000; further: on the % scale 0 is the no-effect control and ±100 the full control effect; nearly all actives have a fitted effect of over 65% in size
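Smad-responsive CAGA-GFP expression was quantified in HEPG2 cells exposed to compounds and 500 pg/mL final TGF-beta for 18 h at 37 degrees C; unstimulated wells defined full inhibition.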
HT1080-NT tox – kills 2HG-producing HT-1080-NT fibrosarcoma cells; HT-1080-NT fibrosarcoma viability, CellTiter-Glo ATP luminescence, 48 h; Potency, µM (top dose mostly 46.1 µM), for inactives: at the top dose activity, negative = less viability, usual class: cytotoxic; hit rate 1.6% among 360,000;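 further: NT is the 2HG producing partner of a matched IDH1 knockdown line; 0% = DMSO-treated cells and -100% = media-only wells without cells; nearly all actives have a fitted effect of over 55% in size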
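Toxicity toward the 2HG-producing NT line was scored as %Activity, normalised to DMSO and no-cell wells, from CellTiter-Glo luminescence after 48 hours' treatment.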
HepG2 tox – counter-screen for TGF-b inhibitors: cytotoxicity in HepG2 cells; Potency, µM (highest dose often 46.1 µM), for the others: at the top dose activity change, negative = cytotoxicity, usual class: cytotoxic; hit rate 0.76% among 410,000; HepG2 CAGA-GFP viability, ATP luminescence, 18 h
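CellTiter-Glo luminescence gave cytotoxicity after 18 hours at 37 degrees C. The cells were HepG2 CAGA-GFP in 1% FBS DMEM, stimulated with 500 pg/mL TGF-beta after compound addition. %Activity was normalised to no-cell wells (complete cell-killing) and DMSO (no toxicity), and curves were fitted and classified.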
DT40 TDP1 no CPT – qHTS for Inhibitors of human tyrosyl-DNA phosphodiesterase 1 (TDP1): qHTS in cells in absence of CPT. DT40 Tdp1-/- hTDP1 cells, no CPT, ATP luminescence, 48 h. Potency, µM (highest dose often 46.2 µM), for the others: at the highest dose activity change, negative = growth inhibition, actives largely listed as inhibitors. hit rate 15% among 420,000. AID 686978, 2013; further: on the % scale 0 is the no-effect control and ±100 the full control effect; nearly all actives have a fitted effect of over 55% in size
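Chicken DT40 Tdp1-/- cells stably complemented with human TDP1 were seeded at 400 cells/well with DMSO in place of 20 nM camptothecin. After compound pinning, cells grew at least 48 hr at 37 °C; viability read by CellTiter-Glo luminescence.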
DT40 TDP1 CPT – growth inhibition of DT40 Tdp1-/-;hTDP1 cells with camptothecin (screen for TDP1 inhibitors) | chicken DT40 Tdp1-/-;hTDP1 cells + 20 nM CPT, ATP luminescence, 48 h | Potency, µM (series often up to 46.2 µM), for the others: at the top dose activity change, negative = growth inhibition, most hits filed as inhibitors | hit rate 12% among 420,000 | AID 686979; further: on the % scale 0 is the no-effect control and ±100 the full control effect; nearly all actives have a fitted effect of over 55% in size
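Chicken DT40 Tdp1-/- cells stably complemented with human TDP1 were seeded at 400 cells/well in medium containing 20 nM camptothecin, exposed to pin-transferred compounds, and grown at 37 °C for at least 48 hr. Viability was read as ATP luminescence.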
HT1080 IDH1KD tx – kills HT-1080 cells with IDH1 knockdown | HT-1080 IDH1 knockdown viability, ATP luminescence, 48 h | Potency, µM (doses to about 46.1 µM), without a hit: at the top dose activity, negative = toxicity, usual class: cytotoxic | hit rate 2% among 360,000;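 further: 0% = DMSO wells and -100% = cell-free medium wells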
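CellTiter-Glo luminescence after 48 h compound exposure at 37 degrees C of IDH1-knockdown HT-1080 cells in 5% FBS RPMI. %Activity scaled between DMSO wells and cell-free media wells, with curves fitted and assigned curve classes.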
* marks the source's active call; other numbers are inactive results; ? = inconclusive; nt = no result given; ! = a repeat was not active. The call rests on the fitted dose curve; in most records, active means well fitted curve in the direction sought with a large enough effect; inconclusive means small, poorly fitted or top-dose-only effect, or another doubt; inactive means no such curve, though single readings can be large; an effect the other way counts as inactive or inconclusive. Potency means the concentration at half of the fitted maximal effect.

SMILES	TGFb SMAD3 inh	HT1080-NT tox	HepG2 tox	DT40 TDP1 no CPT	DT40 TDP1 CPT	HT1080 IDH1KD tx
O=C(Cc1ccc(Br)cc1)Nc1ccc(S(=O)(=O)NCC2CCCO2)cc1 (stereo not drawn)	-3%	-20%	1%	18µM*	12µM*	-11%
COc1cc(CNC(C)(C)CO)ccc1OCC(=O)NC(C)(C)C	-1%	10%	3%	4%	9%	3%
CCOc1ccccc1NC(=O)Nc1cccc(NC(C)=O)c1	8%	0%	0%	-20%	-18%	-2%
CCOC(=O)c1c(C)oc2nc(C)nc(NCCc3ccc(OC)c(OC)c3)c12	11%	nt	4%	18µM*	21µM*	nt
O=C(COC(=O)c1ccc(O)cc1)Nc1ccc(N2CCCCC2)cc1	-5%	0%	-12%	21µM*	?	-3%
COc1ccccc1-c1sc2ccccc2c1-c1ccc(O)cc1	11µM*	-4%	-37%	?	?	-12%
O=C(NC1(C(F)(F)F)N=C(c2ccccc2)N(C2CCCCC2)C1=O)c1ccc(F)cc1 (stereo not drawn)	-2%	nt	-26%	?	-25%	nt
N#Cc1c(NC(=S)NC(=O)c2ccccc2)sc2c1CCCC2	-6%	8%	4%	?	?	2%
CN(c1ccccc1)S(=O)(=O)c1cccc(NC(=O)CCNC(=O)c2ccc([N+](=O)[O-])cc2)c1	1%	1%	-35%	?	?	-1%
O=C(O)CSc1ncnc2nc[nH]c12	0%	0%	-3%	-10%	-7%	-11%
Cc1cc(C=O)c(C)n1-c1ccc(N2CCCC2)c([N+](=O)[O-])c1	0%	8%	6%	26µM*	?	0%
COc1ccc(-n2c(CN3CCOCC3)nc3ccc([N+](=O)[O-])cc3c2=O)c(OC)c1	0%	0%	-8%	-7%	-13%	-5%
Oc1ccc(NCc2ccccc2OCc2ccccc2)cc1	8.9µM*	-21%	11µM*!	23µM*	18µM*	?
O=C(CSc1nnc(-c2cccs2)n1-c1ccccc1)N1CCCc2ccccc21	5%	-31%	-2%	16µM*	?	?
Cc1cccc(NC(=O)c2cc3cc([N+](=O)[O-])ccc3s2)n1	-27%	8%	-28%	4%	4%	8%
O=C(O)C1CC=CCC1C(=O)N1CCN(c2nc(-c3ccccc3)c3ccccc3n2)CC1 (stereo not drawn)	-29%	-6%	-32%	?	18µM*	-22%
CCOP(=O)(OCC)C(Nc1ccc(F)cc1)c1ccccc1 (stereo not drawn)	-18%	4%	-23%	-30%	-3%	0%
CC1(C)ON=C(c2cccc(F)c2)NC1=O	-9%	24%	14%	7%	16%	23%
Cc1ccc(S(=O)(=O)N2CCN(C(C)C(=O)Nc3ccccc3-c3ccccc3)CC2)cc1 (stereo not drawn)	-5%	-3%	-8%	16µM*	?	-7%
COc1ccccc1-c1c(C(F)(F)F)oc2c(CN3CCCCC3C)c(O)ccc2c1=O (stereo not drawn)	1%	nt	7%	-30%	?	nt
COc1ccc2[nH]c(=O)c(CN(Cc3cccs3)C(=S)Nc3cccc(C)c3)cc2c1	-32%	-3%	-3%	13µM*	21µM*	-15%
COC(=O)Oc1ccc(/C=N/NC(=O)CSCc2ccc(Cl)cc2)cc1OC	-3%	-13%	-23%	12µM*	26µM*	-26%
N#CC1=C(N)SC(N)=C(C#N)C1c1ccc([N+](=O)[O-])cc1	-26%	1%	-11%	?	15µM*	?
Cc1cc(C)nc(NC(=O)c2ccc(COc3ccccc3Cl)cc2)c1	-13%	-21%	-26%	26µM*	18µM*	?
